# Results published in PubChem BioAssay AID893 (National Center for Advancing Translational Sciences (NCATS), 2007).
# The whole screen tested about 75,000 compounds, of which about 5,700 (7.6%) were called active. About 7% were inconclusive and are not listed. For the sample, actives were picked, then their nearest neighbours and some compounds at random. Unmarked numbers belong to inactive results. The call rests on the fitted dose curve; in most records, active means well fitted inhibition curve with a large enough effect; inconclusive means small, poorly fitted or top-dose-only effect; inactive means no such curve, though single readings can be large or run the other way.
# Molecular target: 3-hydroxyacyl-CoA dehydrogenase type-2 (Homo sapiens) (UniProt Q99714)
# Assay: qHTS Assay for Inhibitors of HSD17B4, hydroxysteroid (17-beta) dehydrogenase 4;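 further: the protocol describes HADH2 (HSD17B10) and not the HSD17B4 of the title; nearly all actives have a fitted effect of over 70% in size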
# Details: recombinant HSD17B10, NADH fluorescence kinetic; series mostly up to 57.1 µM; activity change, negative = inhibition: at the top concentration
# How it was run: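 Activity followed as NADH fluorescence increase (ex 360, em 450 nm) every 30 seconds for 4 min, using final 90 uM beta-hydroxybutyryl CoA and 1 mM NAD+. Recombinant His-tagged enzyme, 20 nM, pH 9.0 Tris buffer, 15 min compound preincubation.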
# On the % scale 0 is the no-effect control and ±100 the full control effect; potency means the concentration at half of the fitted maximal effect.
Compound,"activity change, negative = inhibition",Potency
O=C(NC1CCCCC1)C1CCCN(S(=O)(=O)c2cccs2)C1 (stereo not drawn),5.88%,–
CCOC(=O)N1CCN(C(=O)c2cc3c(-c4ccc(Cl)cc4)nn(C)c3s2)CC1,5.07%,–
Cc1cc(NCc2ccco2)n2c(nc3ccccc32)c1C#N,–,3.16 µM (active)
CC1CCCCC1NC(=O)CSc1nnc(N)s1 (stereo not drawn),-0.695%,–
CCOC(=O)Cc1csc(NC(=O)Nc2ccccc2)n1,5.37%,–
CCN1C(=O)CS/C1=N\c1nccs1,0.908%,–
CC(C)C1=CC2=CC[C@@H]3[C@](C)(CO)CCC[C@]3(C)C2CC1 (stereo partly drawn),9.63%,–
C[C@H]1O[C@@H](CC(=O)O)Cc2c1c(O)c1c(O)cc(-c3cc(=O)c4c(=O)c5c(c(=O)c=4c3=O)C[C@H](CC(=O)O)O[C@@H]5C)c(O)c1c2O,–,3.98 µM (active)
Cc1noc(C)c1S(=O)(=O)N(CC(=O)NCc1ccc(Cl)cc1)c1ccc2c(c1)OCO2,4.33%,–
COCCn1c(=O)c(-c2cc(F)cc(F)c2)nc2cnc(N3CCNCC3)nc21,–,25.1 µM (active)
COC(=O)c1cn(CC(=O)NCc2cccs2)c2ccccc12,-2.79%,–
C=CCn1c(COc2ccccc2C)nnc1SCC(=O)O,5.36%,–
Cc1cc(C(=O)O)ccc1[N+](=O)[O-],-1.07%,–
CC(C)(C)c1csc(NC2=NS(=O)(=O)c3ccccc32)n1,-14.2%,–
C[C@]12C=CC(=O)C=C1CC[C@@H]1[C@@H]2C(=O)C[C@@]2(C)[C@H]1CC[C@]2(O)C(=O)CO,–,15.8 µM (active)
Cc1cc(C)cc(N(CC(=O)Nc2c(C)n(C)n(-c3ccccc3)c2=O)S(C)(=O)=O)c1,3.4%,–
C/C(CCN1CCCCc2nc(C)c(C)cc21)=N\O[C@@H](C)c1cn([C@@H]2COC[C@@H]2O)nn1,0.914% [at 11.4 µM],–
O=C(CCS(=O)(=O)Cc1ccccc1F)NCCCN1CCCCC1,-0.743%,–
C=CC(=O)c1ccc2ccccc2c1,–,25.1 µM (active)
C#CCCCCCCCCCCCCCCCC(=O)O,–,15.8 µM (active)
COc1ccc(CC(=O)Nc2ccc(-c3nnc(-c4ccccc4)o3)cc2)cc1,–,12.6 µM (active)
Cc1ccccc1OCCC(=O)Nc1c(C)n(C)n(-c2ccccc2)c1=O,9.86%,–
c1ccc2sc(SCCSc3nc4ccccc4s3)nc2c1,2.8% [at 11.4 µM],–
CCn1nnc(NC(=O)c2cc(Cl)c(OC)c(Cl)c2)n1,6.89%,–
CC1(C)CC(=O)C=C(NCCCN2CCCC2=O)C1,3.81%,–
CCN(CC)C(=O)c1sc(NC(=O)c2ccco2)c(C#N)c1C,-17.2%,–
O=c1cc(-c2ccccc2)[nH]c2nc(Cl)ccc12,–,7.94 µM (active)

Compound,"activity change, negative = inhibition",Potency
CCOC(=O)c1c(NC(=O)c2cccs2)sc(C)c1C,4.57%,–
C=CCn1c(SCc2cc(C(=O)OC)c(C)o2)nnc1-c1ccncc1,-12.7%,–
CC(=O)OCC(=O)[C@@]1(O)CC[C@@H]2[C@H]3CCC4=CC(=O)C=C[C@]4(C)[C@]3(F)[C@@H](O)C[C@@]21C,-3.22% [at 25.6 µM],–
O=c1c2cc3c(=O)n(CC4CCCO4)c(=O)c3cc2c(=O)n1CC1CCCO1 (stereo not drawn),-21.7%,–
CCCCOc1ccc(NC(=O)CSCC(=O)OCC)cc1,1.87%,–
CCCn1c(SCC(=O)c2ccc3c(c2)OCCO3)nnc1C(C)C,-6.57%,–
CCOc1ccc2nc(N3CCCN(C(=O)Nc4ccccc4C)CC3)c(C#N)cc2c1,3.29%,–
CCOC(=O)c1cn(CC(=O)Nc2ccc(C(C)C)cc2)nn1,-0.682%,–
Cc1cc(C)n(-c2nc(SCC(=O)N3CCCC3)c3c4c(sc3n2)CCCC4)n1,4.86%,–
CCOC(=O)C1CCN(C(=O)c2oc3ccc(S(=O)(=O)N4CCCCCC4)cc3c2C)CC1,-7.28%,–
CCCOC(=O)Nc1sc2c(c1C(=O)OCC)CCC2,1.55%,–
CCC1=[N+]([O-])C(C)(/C(C)=N\O)N(O)C1(C)C (stereo not drawn),-3.53%,–
O=Cc1c(Cl)cccc1Cl,-1.86%,–
CCc1c(C)sc(NC(=O)OC)c1C(=O)N1CCOCC1,0.217%,–
Cc1nc2cnc(Nc3ccccc3)nc2n(C[C@H]2CCCO2)c1=O,-0.713%,–
CC(C)(C)C(=O)CCN1C(=O)C2(OCCO2)c2ccccc21,-5.73%,–
O=C(NCc1ccc2c(c1)OCO2)c1ccc2c(c1)C(=O)N(CC1CCCO1)C2=O (stereo not drawn),4.35%,–
CCn1c(SCC(=O)Nc2nc3ccc(OC)cc3s2)nnc1-c1ccoc1C,-3.39%,–
Cc1c(C)c2c(c(C)c1O)CC[C@@](C)(CN1CCN(c3cc(N4CCCC4)nc(N4CCCC4)n3)CC1)O2,-14.3%,–
Cc1ccc2c(CSc3nncs3)cc(=O)oc2c1,–,12.6 µM (active)
CCN(Cc1nc2ccccc2c(=O)[nH]1)Cc1cc(=O)oc2cc(C)c(C)cc12,-3.58%,–
COC(=O)Cc1nc2ccccc2[nH]1,381%,–
CCCOc1ccc2c3c(c(=O)oc2c1OCCC)CCC3,–,12.6 µM (active)
COc1ccc(OC)c(S(=O)(=O)Nc2ccccc2F)c1,3.76%,–
NC(=O)CSC1=Nc2ccccc2C2=NC(CCC(=O)NCc3ccc(F)cc3)C(=O)N12 (stereo not drawn),–,31.6 µM (active)
COc1ccccc1-c1nc(N2CCN(C)CC2)c2ccccc2n1,1.29%,–
